Laboratory results from PubChem BioAssay AID1159580 (chemical genetic matrix, 2015).
In all, about 5,500 compounds went through this assay and about 2,000 (36%) were called active. About 18% were inconclusive and are not listed. No stated cut-off is given here; in the data, active means normalized growth mostly below about 0.91 (no sharp cut-off); inconclusive means no clear call, values can overlap the other calls; inactive means mostly above about 0.92. This is one part of the list.

Experiment: chemical genetic growth profiling, strain panel (AID 1159580);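 further: tested at 20 µM; growth read once vehicle control cultures reached saturation at 30 °C; 1 = growth at the plate median or of vehicle wells; lower values mean less growth of the strain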
Settings: growth OD

Measured: normalized growth

COc1nc(NC(C)C)nc(NC(C)C)n1
inactive: S. cerevisiae deletion strains, locus YJR075W, strain HOC1, active compounds read low 1 | S. cerevisiae deletion strains, locus YKL009W, strain mrt4, active compounds read low 1.02 | S. cerevisiae deletion strains, locus YKL068W, active compounds read low 1.01 | S. cerevisiae deletion strains, locus YKL085W, strain MDH1 (second series), active compounds read low 1.01 | S. cerevisiae deletion strains, locus YKL085W, strain MDH1, active compounds read low 1.01 | S. cerevisiae deletion strains, locus YKL160W, strain elf1, active compounds read low 1.02 | S. cerevisiae deletion strains, locus YKL190W, strain CNB1, active compounds read low 1.02 | S. cerevisiae deletion strains, locus YKR001C, strain vps1, active compounds read low 1.02 | S. cerevisiae deletion strains, locus YKR026C, strain gcn3, active compounds read low 1.02 | S. cerevisiae deletion strains, locus YKR091W, strain srl3, active compounds read low 1.02 | S. cerevisiae deletion strains, locus YLL001W, strain dnm1, active compounds read low 1.02 | S. cerevisiae deletion strains, locus YLL026W, active compounds read low 1.02 | S. cerevisiae deletion strains, locus YLL041C, strain sdh2, active compounds read low 1.02 | S. cerevisiae deletion strains, locus YLR027C, strain aat2, active compounds read low 1.03 | S. cerevisiae deletion strains, locus YLR039C, strain RIC1, active compounds read low 1.02 | S. cerevisiae deletion strains, locus YLR058C, strain SHM2, active compounds read low 1 | S. cerevisiae deletion strains, locus YLR102C, strain apc9, active compounds read low 1.02 | S. cerevisiae deletion strains, locus YLR113W, strain HOG1, active compounds read low 0.986 | S. cerevisiae deletion strains, locus YLR221C, strain rsa3, active compounds read low 1.04 | S. cerevisiae deletion strains, locus YLR258W, strain gsy2, active compounds read low 1.01 | S. cerevisiae deletion strains, locus YLR262C, strain YPT6 (second series), active compounds read low 1.02 | S. cerevisiae deletion strains, locus YLR262C, strain YPT6, active compounds read low 1.02 | S. cerevisiae deletion strains, locus YLR268W, strain sec22, active compounds read low 1.01 | S. cerevisiae deletion strains, locus YLR320W, strain mms22, active compounds read low 1.04 | S. cerevisiae deletion strains, locus YLR330W, strain CHS5, active compounds read low 1.01 | S. cerevisiae deletion strains, locus YLR342W, strain FKS1 (second series), active compounds read low 1.03 | S. cerevisiae deletion strains, locus YLR342W, strain FKS1, active compounds read low 1.01 | S. cerevisiae deletion strains, locus YLR357W, strain rsc2, active compounds read low 1.03 | S. cerevisiae deletion strains, locus YLR370C, strain arc18, active compounds read low 1.04 | S. cerevisiae deletion strains, locus YLR371W, strain rom2, active compounds read low 1.02 | S. cerevisiae deletion strains, locus YLR384C, strain iki3, active compounds read low 1.03 | S. cerevisiae deletion strains, locus YLR418C, strain cdc73, active compounds read low 1.01 | S. cerevisiae deletion strains, locus YML016C, strain PPZ1, active compounds read low 1.01 | S. cerevisiae deletion strains, locus YML032C, strain rad52, active compounds read low 1.02 | S. cerevisiae deletion strains, locus YML120C, strain ndi1, active compounds read low 1.02 | S. cerevisiae deletion strains, locus YML124C, strain tub3, active compounds read low 1.02 | S. cerevisiae deletion strains, locus YMR058W, strain fet3, active compounds read low 1.03 | S. cerevisiae deletion strains, locus YMR078C, strain ctf18, active compounds read low 1.03 | S. cerevisiae deletion strains, locus YMR125W, strain sto1, active compounds read low 1.03 | S. cerevisiae deletion strains, locus YMR129W, active compounds read low 1.01 | S. cerevisiae deletion strains, locus YMR205C, strain PFK2, active compounds read low 1.01 | S. cerevisiae deletion strains, locus YMR223W, strain ubp8, active compounds read low 1.02 | S. cerevisiae deletion strains, locus YMR231W, strain pep5, active compounds read low 1.02 | S. cerevisiae deletion strains, locus YMR263W, strain SAP30, active compounds read low 1.02 | S. cerevisiae deletion strains, locus YMR307W, strain GAS1, active compounds read low 1.04 | S. cerevisiae deletion strains, locus YNL067W, strain RPL9B, active compounds read low 1.01 | S. cerevisiae deletion strains, locus YNL071W, strain lat1, active compounds read low 1.01 | S. cerevisiae deletion strains, locus YNL128W, strain TEP1, active compounds read low 1 | S. cerevisiae deletion strains, locus YNL153C, strain GIM3, active compounds read low 1.01 | S. cerevisiae deletion strains, locus YNL183C, strain NPR1, active compounds read low 0.999 | S. cerevisiae deletion strains, locus YNL209W, strain ssb2, active compounds read low 1.02 | S. cerevisiae deletion strains, locus YNL233W, strain BNI4, active compounds read low 1.01 | S. cerevisiae deletion strains, locus YNL248C, strain rpa49, active compounds read low 1.04 | S. cerevisiae deletion strains, locus YNL250W, strain rad50, active compounds read low 1.01 | S. cerevisiae deletion strains, locus YNL271C, strain bni1, active compounds read low 1.01 | S. cerevisiae deletion strains, locus YNL298W, strain CLA4, active compounds read low 1.03 | S. cerevisiae deletion strains, locus YNL307C, strain MCK1, active compounds read low 1.03 | S. cerevisiae deletion strains, locus YNL322C, strain KRE1 (second series), active compounds read low 1.02 | S. cerevisiae deletion strains, locus YNL322C, strain KRE1, active compounds read low 1 | S. cerevisiae deletion strains, locus YNR049C, strain mso1, active compounds read low 1.05 | S. cerevisiae deletion strains, locus YNR052C, strain pop2, active compounds read low 1.03 | S. cerevisiae deletion strains, locus YOL006C, strain TOP1, active compounds read low 1.03 | S. cerevisiae deletion strains, locus YOL012C, strain htz1 1.23 | S. cerevisiae deletion strains, locus YOL147C, strain pex11, active compounds read low 1.02 | S. cerevisiae deletion strains, locus YOR001W, strain rrp6, active compounds read low 1.02 | S. cerevisiae deletion strains, locus YOR061W, strain CKA2, active compounds read low 1 | S. cerevisiae deletion strains, locus YOR069W, strain VPS5, active compounds read low 1.01 | S. cerevisiae deletion strains, locus YOR070C, strain gyp1, active compounds read low 1.03 | S. cerevisiae deletion strains, locus YOR080W, strain dia2, active compounds read low 1.03 | S. cerevisiae deletion strains, locus YOR083W, strain WHI5, active compounds read low 1.01 | S. cerevisiae deletion strains, locus YOR106W, strain vam3, active compounds read low 1.02 | S. cerevisiae deletion strains, locus YOR136W, strain idh2, active compounds read low 1.02 | S. cerevisiae deletion strains, locus YOR144C, strain elg1, active compounds read low 1.03 | S. cerevisiae deletion strains, locus YOR184W, strain ser1, active compounds read low 1.03 | S. cerevisiae deletion strains, locus YOR231W, strain MKK1, active compounds read low 1.05 | S. cerevisiae deletion strains, locus YOR265W, strain rbl2, active compounds read low 1.01 | S. cerevisiae deletion strains, locus YOR270C, strain vph1, active compounds read low 1.06 | S. cerevisiae deletion strains, locus YOR290C, strain snf2, active compounds read low 0.997 | S. cerevisiae deletion strains, locus YOR316C, strain cot1, active compounds read low 1.02 | S. cerevisiae deletion strains, locus YPL051W, strain arl3, active compounds read low 1.01 | S. cerevisiae deletion strains, locus YPL055C, strain LGE1, active compounds read low 1.02 | S. cerevisiae deletion strains, locus YPL078C, strain atp4, active compounds read low 1.01 | S. cerevisiae deletion strains, locus YPL106C, strain sse1, active compounds read low 1.01 | S. cerevisiae deletion strains, locus YPL240C, strain hsp82, active compounds read low 1.01 | S. cerevisiae deletion strains, locus YPL241C, strain CIN2, active compounds read low 1.02 | S. cerevisiae deletion strains, locus YPL256C, strain CLN2, active compounds read low 1.08 | S. cerevisiae deletion strains, locus YPR119W, strain clb2, active compounds read low 1.01 | S. cerevisiae deletion strains, locus YPR141C, strain kar3, active compounds read low 1.03 | S. cerevisiae deletion strains, locus YPR163C, strain tif3, active compounds read low 1.02 | S. cerevisiae deletion strains, locus YPR167C, strain met16, active compounds read low 1.02 | S. cerevisiae deletion strains, strain wtn01, active compounds read low 1.01 | S. cerevisiae strains, strain wild type, active compounds read low 1
